High-throughput results (PubChem BioAssay)
SW480 rereplic – inducers of DNA re-replication in SW480 colon cancer cells; SW480 DNA re-replication, Hoechst DNA content imaging, 48 h; Potency, µM (top dose mostly 46.1 µM), without a hit: at the highest dose re-replication activation, usual class: activators; 1.8% of 340,000 active; AID 624297; further: potency means the concentration at half of the fitted maximal effect; % of control where 0% means no effect; nearly all actives have a fitted effect of over 55% in size
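Quantitative HTS format with DMSO vehicle controls; 48 hr drug incubation at 37 C, then 40 min Hoechst staining and scanning imager measurement at 405 nm excitation.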
MCF10A rereplic – induces DNA re-replication in MCF 10a normal breast cells | 2.9% of 350,000 active | Potency, µM (highest dose often 46.1 µM), for inactives: top-dose activity, positive = re-replication, usual class: activators | MCF 10A DNA re-replication, Hoechst nuclear intensity, 48 h | AID 624296; further: potency means the concentration at half of the fitted maximal effect; % of control where 0% means no effect; nearly all actives have a fitted effect of over 50% in size
IL1B secr inh – inflammasome signaling inhibition, IL-1 beta readout; THP-1 LPS/ATP IL-1B secretion, AlphaLISA, 16 h; hits give low values; activity change, % at 57.5 µM; 4.7% of 360,000 active; in the data active means activity change below about -50%; inconclusive means mostly about -30% to -49%; further: on the % scale 0 is the no-effect control and ±100 the full control effect
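Secreted IL-1B measured by AlphaLISA bead assay after 16 h compound exposure of THP-1 cells; compounds (final up to 57.5 uM) added 1 h before LPS (250 ng/mL) and ATP (1.25 mM) stimulation; lower signal means less secretion.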
BCR signal inh – inhibitors of chronic active B-cell receptor signaling; ABC-DLBCL IkBa-CBG/CBR reporter, luminescence ratio, 4 h; Potency, µM (highest dose often 46.1 µM), without a hit: at the highest dose activity change, negative = inhibition, hits mostly inhibitors; 0.05% of 340,000 active; AID 493014; active means well fitted inhibition curve with a large enough effect in the signal ratio, with a control signal flat, not every such curve was filed as active; inconclusive means small, poorly fitted or top-dose-only effect, or effect the other way, or a change in a side signal; the % refers to the signal ratio;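 further: potency means the concentration at half of the fitted maximal effect; plate controls were basal doxycycline-induced cells for no effect and cells given 10 µM MG132 for full effect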
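TMD8 ABC-DLBCL cells carrying doxycycline-inducible green luciferase fused to IkappaBalpha plus unfused red luciferase were exposed to compounds (up to 46 uM) for 4 hrs at 37C. Activity came from the overlap-corrected green/red luminescence ratio.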
TDP1 cell CPT – DT40-hTDP1 cell growth loss with CPT | Potency, µM (series often up to 46.2 µM), for inactives: at the top dose activity change, negative = growth inhibition, usual class: inhibitors | 12% of 420,000 active | chicken DT40 Tdp1-/-;hTDP1 cells + 20 nM CPT, ATP luminescence, 48 h | AID 686979; further: potency means the concentration at half of the fitted maximal effect; on the % scale 0 is the no-effect control and ±100 the full control effect; nearly all actives have a fitted effect of over 55% in size
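Chicken DT40 Tdp1-/- cells stably complemented with human TDP1 were seeded at 400 cells/well in medium containing 20 nM camptothecin, exposed to pin-transferred compounds, and grown at 37 °C for at least 48 hr. Viability was read as ATP luminescence.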
TDP1 cell noCPT – qHTS for Inhibitors of human tyrosyl-DNA phosphodiesterase 1 (TDP1): qHTS in cells in absence of CPT | Potency, µM (series often up to 46.2 µM), for the others: top-dose activity change, negative = growth inhibition, most hits filed as inhibitors | 15% of 420,000 active | AID 686978, 2013 | DT40 Tdp1-/- hTDP1 cells, no CPT, ATP luminescence, 48 h; further: potency means the concentration at half of the fitted maximal effect; on the % scale 0 is the no-effect control and ±100 the full control effect; nearly all actives have a fitted effect of over 55% in size
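Camptothecin absent (DMSO only). Human TDP1-complemented DT40 knockout cells, 400 cells/well, 37 °C for minimum 48 hr; ATP measured via CellTiter-Glo, 30 min dark incubation, luminescence.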
* marks the source's active call; other numbers are inactive results; ? = inconclusive; nt = not tested or not shown. Most compounds without a hit are left out; they make up all but 19% or so of the library. Unless noted, the call rests on the fitted dose curve; in most records, active means well fitted curve in the direction sought with a large enough effect; inconclusive means small, poorly fitted or top-dose-only effect, or another doubt; inactive means no such curve, though single readings can be large; an effect the other way counts as inactive or inconclusive.

SMILES	SW480 rereplic	MCF10A rereplic	IL1B secr inh	BCR signal inh	TDP1 cell CPT	TDP1 cell noCPT
CSc1ccc(CNC(=O)Cn2c(-c3cccs3)cc3cc(F)ccc32)cc1	nt	nt	nt	nt	-28%	?
COc1ccc(/C=C/C(=O)c2c(O)c(OC)c3occc3c2OC)cc1OC	nt	nt	nt	nt	11µM*	10µM*
CCCCOC(=O)C(C#N)c1nc2ccccc2nc1N1CCN(Cc2ccc3c(c2)OCO3)CC1 (configuration not stated)	0%	2%	-4	-2%	16µM*	18µM*
O=[N+]([O-])c1ccc2nc(/C=C/c3ccc(Cl)cc3)[nH]c2c1	0%	-4%	-94*	-3%	21µM*	18µM*
COc1ncc2nc(C)c(=O)n(Cc3cccs3)c2n1	nt	nt	nt	nt	13%	?
O=C(O)CCCCCN1C(=O)c2ccc(C(=O)O)cc2C1=O	-25%	15µM*	16	-5%	8%	3%
Cc1ccc(NC(=O)c2oc3ccccc3c2COC(C)C)cc1S(=O)(=O)N1CCOCC1	2%	?	-19	1%	18µM*	23µM*
CC1=Nc2ccccc2/C1=C/c1ccc(N(C)C)cc1	nt	nt	nt	nt	-96%	18µM*
Cc1ccc(N2C(=O)c3ccc(C(=O)N4CCN(Cc5ccccc5)CC4)cc3C2=O)cc1	-2%	-16%	-6	7%	-4%	-5%
COc1ccc(OCCN2CCC(C(=O)NC(c3ccc(Cl)cc3)c3cnccn3)CC2)cc1 (configuration not stated)	nt	nt	-54*	nt	?	?
CCCC(=O)N(c1ccc2oc(-c3ccccc3)c(C(=O)OCC)c2c1)S(=O)(=O)c1ccc(C)cc1	nt	nt	nt	nt	?	5.8µM*
COc1cc2c(cc1[N+](=O)[O-])-c1ccc([N+](=O)[O-])cc1C2=NNC(N)=S	nt	nt	-15	nt	?	7.3µM*
Cc1cccc(NC(=S)N(CCN2CCOCC2)Cc2cc3cc4c(cc3[nH]c2=O)OCO4)c1	8%	3%	-8	-9%	-4%	?
COCCCNC(=O)/C(C#N)=C/c1cccc(NC(=O)c2ccccc2Cl)c1	1.6µM*	26%	-103*	?	2.6µM*	2.6µM*
Cc1c(-c2ccn[nH]2)cc(NC(=O)c2ccc(Cl)cc2)c(=O)n1N	1%	0%	-1	-8%	7%	-23%
COc1ccccc1CC(=N)N1C[C@@H]2C(=O)CCC(c3ccccc3)(c3ccccc3)[C@@H]2C1	nt	nt	nt	nt	12µM*	21µM*
Cc1cccc(NC(=O)CSc2nc3c(oc4ccccc43)c(=O)n2-c2ccccc2)c1C	nt	nt	nt	nt	?	21µM*
CNC(=O)CN1C(=O)COc2ccc(S(=O)(=O)N3CCCCCC3)cc21	-4%	13%	17	1%	1%	24%
CCn1c(=O)c2ccccc2n(CC(=O)NC2CCCCC2)c1=O	-64%	-5%	25	-4%	-11%	-21%
COc1cccc(-c2nccc(NCc3ccccc3OC)n2)c1	nt	nt	nt	nt	-29%	?
C/C(=N\NC(=O)C(=O)Nc1c(C)n(C)n(-c2ccccc2)c1=O)c1ccncc1	-15%	2%	22	8%	1%	3%
CCCCNC(=O)c1nc(C2CCNCC2)oc1-c1ccccc1	nt	nt	-21	nt	?	?
CCOC(=O)COn1c(=O)c(-c2ccco2)[n+]([O-])c2ccccc21	-3%	-3%	-69*	?	-15%	-3%
